Results from PubChem BioAssay (NCATS).
Results filed as inconclusive are left out. Where a call stands in place of a potency, no number is given. The source made the active and inactive calls. Unless noted, calls come from the whole dose curve; as a rule, active = well fitted curve in the direction sought with a large enough effect; inconclusive = small, poorly fitted or top-dose-only effect, or another doubt; inactive = no such curve, though single readings can be large; an effect the other way counts as inactive or inconclusive.

Target: Aldehyde dehydrogenase, mitochondrial (Homo sapiens) (UniProt P05091)
Experiment: qHTS for Inhibitors of the Aldehyde Dehydrogenase Family (ALDH2) Confirmatory screens (AID 2061303; active = well fitted inhibition curve with a large enough effect; title and protocol of this record describe different tests; note: nearly all actives have a fitted effect of over 45% in size)
Conditions: ALDH inhibition qHTS; series mostly up to 45.4 µM
With `C[C@@]1(C(=O)O)CC[C@]2(C)CC[C@]3(C)C4=CC(=O)c5cc(O)c(O)cc5[C@]4(C)CC[C@@]3(C)[C@@H]2C1` the Potency was “inactive”.
With `CO[C@@H]1[C@H](O)[C@@H](O[C@@H]2C[C@H]3CC[C@@H]4C(CC[C@]5(C)[C@@H](C6=CC(=O)OC6)CC[C@]45O)[C@@]3(C)[C@H](O)C2)O[C@H](C)[C@@H]1O` (stereo not given in full) the Potency was “inactive”.
With `Cc1cc(C(=O)CN2CCCC2)c(C)n1-c1ccc(F)cc1` the Potency was “inactive”.
For `COc1ccc2c(c1)c(CCN(C)C)cn2S(=O)(=O)c1ccccc1`, the Potency was “inactive”.
For `CCC(C)C1NC(=O)C(C(C)=O)=C1O` (stereo not given), the Potency was “inactive”.
For `NNC(=O)c1nn(Cc2ccc(Cl)cc2Cl)c2ccccc12`, the Potency was “inactive”.
For `O=S(=O)(c1ccccc1F)N1CCOc2c(N3CCNCC3)cccc21`, the Potency was “inactive”.
For `CCCN(CCC)[C@@H]1CCc2ccc3[nH]c(C#N)cc3c2C1`, the Potency was “inactive”.
In the case of `Cc1[nH]c2ccc(Cl)cc2c1CCN(C)C`, the Potency was “inactive”.

Test system: not listed separately
Experiment: qHTS for Inhibitors of the Aldehyde Dehydrogenase Family (ALDH1A2, ALDH1A3, ALDH2, ALDH3A1) (AID 2061307); note: nearly all actives have a fitted effect of over 50% in size; for potency: test system not described further here; potency is the fitted concentration of half-maximal effect
Conditions: ALDH inhibition qHTS; series mostly up to 50.3 µM
With `C[C@@]1(C(=O)O)CC[C@]2(C)CC[C@]3(C)C4=CC(=O)c5cc(O)c(O)cc5[C@]4(C)CC[C@@]3(C)[C@@H]2C1` the Potency was “inactive”.
In the case of `CO[C@@H]1[C@H](O)[C@@H](O[C@@H]2C[C@H]3CC[C@@H]4C(CC[C@]5(C)[C@@H](C6=CC(=O)OC6)CC[C@]45O)[C@@]3(C)[C@H](O)C2)O[C@H](C)[C@@H]1O` (stereo not given in full), the Potency was “inactive”.
In the case of `Cc1cc(C(=O)CN2CCCC2)c(C)n1-c1ccc(F)cc1`, the Potency was “inactive”.
With `COc1ccc2c(c1)c(CCN(C)C)cn2S(=O)(=O)c1ccccc1` the Potency was “inactive”.
With `CCC(C)C1NC(=O)C(C(C)=O)=C1O` (stereo not given) the Potency was “inactive”.
For `NNC(=O)c1nn(Cc2ccc(Cl)cc2Cl)c2ccccc12`, the Potency was 8.91 µM (active).
In the case of `O=S(=O)(c1ccccc1F)N1CCOc2c(N3CCNCC3)cccc21`, the Potency was “inactive”.
For `CCCN(CCC)[C@@H]1CCc2ccc3[nH]c(C#N)cc3c2C1`, the Potency was “inactive”.
For `Cc1[nH]c2ccc(Cl)cc2c1CCN(C)C`, the Potency was “inactive”.

Target: Aldehyde dehydrogenase, mitochondrial (Homo sapiens) (UniProt P05091)
Experiment: qHTS for Inhibitors of the Aldehyde Dehydrogenase Family (ALDH2) Primary screen (AID 2061308); note: nearly all actives have a fitted effect of over 55% in size
Conditions: ALDH2 enzyme inhibition qHTS, 1536-well; series mostly up to 56 µM
For `C[C@@]1(C(=O)O)CC[C@]2(C)CC[C@]3(C)C4=CC(=O)c5cc(O)c(O)cc5[C@]4(C)CC[C@@]3(C)[C@@H]2C1`, the Potency was “inactive”.
In the case of `CO[C@@H]1[C@H](O)[C@@H](O[C@@H]2C[C@H]3CC[C@@H]4C(CC[C@]5(C)[C@@H](C6=CC(=O)OC6)CC[C@]45O)[C@@]3(C)[C@H](O)C2)O[C@H](C)[C@@H]1O` (stereo not given in full), the Potency was “inactive”.
In the case of `Cc1cc(C(=O)CN2CCCC2)c(C)n1-c1ccc(F)cc1`, the Potency was “inactive”.
For `COc1ccc2c(c1)c(CCN(C)C)cn2S(=O)(=O)c1ccccc1`, the Potency was “inactive”.
In the case of `CCC(C)C1NC(=O)C(C(C)=O)=C1O` (stereo not given), the Potency was “inactive”.
With `NNC(=O)c1nn(Cc2ccc(Cl)cc2Cl)c2ccccc12` the Potency was “inactive”.
In the case of `O=S(=O)(c1ccccc1F)N1CCOc2c(N3CCNCC3)cccc21`, the Potency was “inactive”.
With `CCCN(CCC)[C@@H]1CCc2ccc3[nH]c(C#N)cc3c2C1` the Potency was “inactive”.

Target: Retinaldehyde dehydrogenase 3 (Homo sapiens) (UniProt P47895)
Experiment: qHTS for Inhibitors of the Aldehyde Dehydrogenase Family (ALDH1A3) Confirmatory screens (AID 2061311); note: nearly all actives have a fitted effect of over 60% in size
Conditions: ALDH inhibition qHTS; series mostly up to 46 µM
In the case of `CO[C@@H]1[C@H](O)[C@@H](O[C@@H]2C[C@H]3CC[C@@H]4C(CC[C@]5(C)[C@@H](C6=CC(=O)OC6)CC[C@]45O)[C@@]3(C)[C@H](O)C2)O[C@H](C)[C@@H]1O` (stereo not given in full), the Potency was “inactive”.
With `Cc1cc(C(=O)CN2CCCC2)c(C)n1-c1ccc(F)cc1` the Potency was “inactive”.
For `COc1ccc2c(c1)c(CCN(C)C)cn2S(=O)(=O)c1ccccc1`, the Potency was “inactive”.
For `O=S(=O)(c1ccccc1F)N1CCOc2c(N3CCNCC3)cccc21`, the Potency was “inactive”.
With `CCCN(CCC)[C@@H]1CCc2ccc3[nH]c(C#N)cc3c2C1` the Potency was “inactive”.
In the case of `Cc1[nH]c2ccc(Cl)cc2c1CCN(C)C`, the Potency was “inactive”.

Target: Retinaldehyde dehydrogenase 3 (Homo sapiens) (UniProt P47895)
Experiment: qHTS for Inhibitors of the Aldehyde Dehydrogenase Family (ALDH1A3) Validation screen (AID 2061312); note: nearly all actives have a fitted effect of over 45% in size; note: potency is the fitted concentration of half-maximal effect
Conditions: ALDH1A3 enzyme inhibition qHTS validation, fluorescence; series mostly up to 42.4 µM
With `CC(N)[C@H](O)c1ccc(O)c(O)c1` (stereo not given in full) the Potency was “inactive”.
In the case of `C=CCN1CC[C@]23CCCCC2[C@H]1Cc1ccc(O)cc13` (stereo not given in full), the Potency was “inactive”.
With `CN1C2CCC1CC(OC(c1ccccc1)c1ccccc1N)C2` (stereo not given) the Potency was “inactive”.
In the case of `COc1ccc2c(c1)C13CCCCC1C(C2)N(C)CC3` (stereo not given), the Potency was “inactive”.
In the case of `CCN1C[C@@]2(COC)C3[C@@H](OC)C4[C@@H]1C3([C@@H]1C[C@]3(O)[C@H](OC(=O)c5ccccc5)[C@@H]1[C@]4(OC(C)=O)[C@@H](O)[C@@H]3OC)[C@H](OC)C[C@H]2O`, the Potency was “inactive”.
For `COc1cc(C(O)CN)ccc1O` (stereo not given), the Potency was “inactive”.
With `C#CCOC(=O)C1=CCCN(C)C1` the Potency was “inactive”.
In the case of `CCS(=O)(=O)Nc1cccc(C(=C2CCCCC2)c2cnc[nH]2)c1`, the Potency was “inactive”.
In the case of `C[C@@H](N)Cc1cnc[nH]1`, the Potency was “inactive”.
In the case of `Cc1cc(C(=O)CN2CCCC2)c(C)n1-c1ccc(F)cc1`, the Potency was “inactive”.
With `O=C(O)[C@@H]1CCN1` the Potency was “inactive”.
In the case of `COc1ccc2[nH]c3c(c2c1)CCNC3`, the Potency was “inactive”.
For `CC(C)(C)c1o[nH]c(=O)c1CC(N)C(=O)O` (stereo not given), the Potency was “inactive”.
In the case of `COc1ccc2c(c1)c(CCN(C)C)cn2S(=O)(=O)c1ccccc1`, the Potency was “inactive”.
With `COC(=O)N1CCN(C(=O)Cc2ccc(Cl)c(Cl)c2)C(CN2CCCC2)C1` (stereo not given) the Potency was “inactive”.
For `CC1(C(=O)O)C2CCC(O2)C1(C)C(=O)O` (stereo not given), the Potency was “inactive”.
In the case of `COc1ccc(C(=O)N2CCCC2=O)cc1`, the Potency was “inactive”.
With `O=c1[nH]c2ccccc2n1CCCN1CCC(n2c(=O)[nH]c3cc(Cl)ccc32)CC1` the Potency was “inactive”.
With `COc1ccc2c(c1OC)C(=O)O[C@H]2[C@@H]1c2cc3c(cc2CCN1C)OCO3` the Potency was “inactive”.
With `CC(CCc1ccccc1)NC(C)C(O)c1ccc(O)cc1` (stereo not given) the Potency was “inactive”.
For `C[N+]1(C)C2CCC1CC(OC(=O)C(CO)c1ccccc1)C2` (stereo not given), the Potency was “inactive”.
For `O=C(O)c1nn(Cc2ccc(Cl)cc2Cl)c2ccccc12`, the Potency was “inactive”.
In the case of `COC[C@H]1OC(=O)c2coc3c2[C@@]1(C)C1=C(C3=O)C2CCC(=O)[C@@]2(C)C[C@H]1OC(C)=O` (stereo not given in full), the Potency was 7.08 µM (active).
With `O=C1C=CC(=O)C=C1` the Potency was “inactive”.
With `NC(CCP(=O)(O)O)C(=O)O` (stereo not given) the Potency was “inactive”.
With `CC[C@@H](C(N)=O)N1CCCC1=O` the Potency was “inactive”.
For `C[C@H](N)Cc1cccc(C(F)(F)F)c1`, the Potency was “inactive”.
For `Cc1[nH]c2ccc(Cl)cc2c1CCN(C)C`, the Potency was 10 µM (active).
